Out of some 360,000 compounds screened, about 2,400 (0.67%) were called active. The sample holds actives, similar compounds and a random draw of the others, so the mix is not that of the screen. Values without a mark were called inactive.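 Rule for the calls: active = compounds whose normalised, plate-corrected inhibition of enzyme fluorescence in the single-dose primary screen is 50% or more; inactive = the rest.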
Each compound was assayed against Fatty acid synthase (Homo sapiens) (UniProt P49327) (assay: inhibition of human FAS-TE enzyme activity – biochemical, fluorescence intensity, uHTS, primary screen (AID 602261;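 note: 0% = DMSO with enzyme and 100% = substrate without enzyme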)). Details: recombinant FAS-TE, OMFH fluorogenic substrate, fluorescence endpoint; at 15 µM; stronger effect = higher value.
Chain of Fatty acid synthase (Homo sapiens) (P49327 whole entry, looked up): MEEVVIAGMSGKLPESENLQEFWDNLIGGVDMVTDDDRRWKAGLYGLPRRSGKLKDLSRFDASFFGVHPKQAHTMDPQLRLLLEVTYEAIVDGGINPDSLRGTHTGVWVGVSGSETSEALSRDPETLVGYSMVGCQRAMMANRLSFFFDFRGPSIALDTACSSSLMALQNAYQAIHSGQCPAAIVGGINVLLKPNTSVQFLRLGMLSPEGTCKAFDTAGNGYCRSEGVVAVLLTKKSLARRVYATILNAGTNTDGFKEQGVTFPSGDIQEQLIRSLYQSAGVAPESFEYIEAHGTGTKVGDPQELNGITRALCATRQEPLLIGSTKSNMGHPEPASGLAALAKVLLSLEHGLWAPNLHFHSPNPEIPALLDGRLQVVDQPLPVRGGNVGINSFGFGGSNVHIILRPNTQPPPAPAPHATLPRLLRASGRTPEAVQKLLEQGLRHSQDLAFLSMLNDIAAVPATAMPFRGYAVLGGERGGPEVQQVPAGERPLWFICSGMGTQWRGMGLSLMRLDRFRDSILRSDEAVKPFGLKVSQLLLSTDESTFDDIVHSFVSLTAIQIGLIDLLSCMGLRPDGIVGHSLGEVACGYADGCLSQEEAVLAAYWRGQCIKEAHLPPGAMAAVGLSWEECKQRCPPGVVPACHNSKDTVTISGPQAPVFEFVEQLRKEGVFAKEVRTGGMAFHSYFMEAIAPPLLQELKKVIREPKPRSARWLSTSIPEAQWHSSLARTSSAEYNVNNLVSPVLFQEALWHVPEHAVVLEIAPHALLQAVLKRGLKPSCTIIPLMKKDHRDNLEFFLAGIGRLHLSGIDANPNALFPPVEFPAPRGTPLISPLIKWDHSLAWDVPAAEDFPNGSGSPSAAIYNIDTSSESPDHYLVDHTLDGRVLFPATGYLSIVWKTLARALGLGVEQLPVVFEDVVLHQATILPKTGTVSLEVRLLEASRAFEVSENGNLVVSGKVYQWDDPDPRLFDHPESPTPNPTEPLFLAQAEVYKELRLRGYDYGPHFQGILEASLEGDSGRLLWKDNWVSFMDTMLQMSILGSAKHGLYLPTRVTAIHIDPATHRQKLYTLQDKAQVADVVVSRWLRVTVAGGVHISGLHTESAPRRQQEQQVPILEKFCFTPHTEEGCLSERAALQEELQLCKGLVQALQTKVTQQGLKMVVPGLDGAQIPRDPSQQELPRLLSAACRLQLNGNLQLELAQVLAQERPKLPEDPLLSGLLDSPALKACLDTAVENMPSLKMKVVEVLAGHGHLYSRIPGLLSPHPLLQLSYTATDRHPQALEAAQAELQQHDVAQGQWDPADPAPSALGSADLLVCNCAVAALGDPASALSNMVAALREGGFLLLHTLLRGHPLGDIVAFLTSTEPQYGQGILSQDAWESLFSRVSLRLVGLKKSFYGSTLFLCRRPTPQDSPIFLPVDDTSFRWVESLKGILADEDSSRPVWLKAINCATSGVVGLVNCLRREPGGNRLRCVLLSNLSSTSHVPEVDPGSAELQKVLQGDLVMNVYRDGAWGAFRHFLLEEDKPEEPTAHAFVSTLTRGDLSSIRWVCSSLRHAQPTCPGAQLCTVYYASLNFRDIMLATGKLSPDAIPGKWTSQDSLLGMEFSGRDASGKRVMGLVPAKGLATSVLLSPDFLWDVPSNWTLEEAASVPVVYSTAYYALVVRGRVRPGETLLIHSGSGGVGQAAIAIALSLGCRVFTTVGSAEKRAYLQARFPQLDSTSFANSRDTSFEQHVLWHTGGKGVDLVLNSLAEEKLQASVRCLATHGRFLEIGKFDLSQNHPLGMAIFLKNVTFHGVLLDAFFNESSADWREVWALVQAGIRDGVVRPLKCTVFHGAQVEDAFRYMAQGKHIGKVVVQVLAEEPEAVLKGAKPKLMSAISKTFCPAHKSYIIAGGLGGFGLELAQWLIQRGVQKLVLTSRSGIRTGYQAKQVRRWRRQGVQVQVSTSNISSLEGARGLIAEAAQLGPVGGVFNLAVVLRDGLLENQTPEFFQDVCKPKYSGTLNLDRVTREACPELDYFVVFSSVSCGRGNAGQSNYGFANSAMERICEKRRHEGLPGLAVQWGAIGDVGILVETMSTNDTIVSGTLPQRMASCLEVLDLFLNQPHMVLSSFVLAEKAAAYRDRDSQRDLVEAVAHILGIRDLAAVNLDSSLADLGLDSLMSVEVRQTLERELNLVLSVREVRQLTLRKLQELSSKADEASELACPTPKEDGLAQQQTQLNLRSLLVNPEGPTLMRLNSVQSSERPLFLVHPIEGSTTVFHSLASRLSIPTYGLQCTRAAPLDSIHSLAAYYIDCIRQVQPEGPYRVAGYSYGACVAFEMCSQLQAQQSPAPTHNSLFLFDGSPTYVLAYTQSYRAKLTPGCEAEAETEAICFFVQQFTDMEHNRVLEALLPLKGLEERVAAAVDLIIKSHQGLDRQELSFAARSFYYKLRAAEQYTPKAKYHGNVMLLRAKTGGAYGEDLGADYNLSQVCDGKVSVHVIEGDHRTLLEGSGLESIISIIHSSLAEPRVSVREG

| Structure (SMILES) | inhibition |
| --- | --- |
| CCN(CCCNC(=O)CSc1cc(=O)n(C)c2cc(Cl)ccc12)Cc1ccccc1 | 1.5% |
| Cc1cccc(N2C(=O)N3[C@H](c4ccc(F)cc4)[C@@H]4C(=O)N(C5CCCCC5)C(=O)[C@@H]4[C@]3(Cc3ccccc3)C2=O)c1 | 90.1% (active) |
| CCC(C)(C)NC(=O)c1cc([N+](=O)[O-])ccc1N1CCCCC1 | 9.2% |
| CCOC(=O)C(C)n1cnc2c(nnn2-c2ccc(F)cc2)c1=O (configuration not stated) | -7.4% |
| CN(C)CCNc1ccc(-c2n[nH]c(=O)c3ccccc23)cc1[N+](=O)[O-] | -2.9% |
| C/C(=N/NC(=O)CC(=O)N/N=C(\C)c1ccc([N+](=O)[O-])cc1)c1ccc([N+](=O)[O-])cc1 | 36% |
| O=C1OCCN1C(=O)[C@H]1[C@H](c2ccc(Cl)cc2)C(c2cccc(Cl)c2)=NN1c1ccc(Br)cc1 | 67.3% (active) |
| Cc1ccc(C2=NN(C(=O)CSc3nc(N)cc(N)n3)C(c3ccco3)C2)cc1 (configuration not stated) | 1.5% |
| O=S(=O)(Nc1ccc(-n2cnnn2)cc1)c1ccc(Cl)cc1 | 2.4% |
| CCCOC(=O)c1ccc(N2C(=O)c3ccccc3C2=O)cc1 | -2.6% |
| COc1ccc(-c2nc3cnccn3c2NC(C)(C)CC(C)(C)C)cc1O | 55% (active) |
| COc1cccc(NC(=S)N(Cc2ccc(C)cc2)Cc2ccccn2)c1 | 5.4% |
| CCc1cc(CNC(=O)CC2C(=O)NCCN2Cc2ccccc2C(F)(F)F)on1 (configuration not stated) | -2.9% |
| COc1ccc(N2CCN(S(=O)(=O)c3cc(Br)cnc3N)CC2)cc1 | -1.1% |
| O=C(NCc1ccccc1)C1CCCN(c2nc3ccsc3c(=O)s2)C1 (configuration not stated) | -1.5% |
| CC(=O)c1cnc(-c2ccccc2)s1 | -1.4% |
| COc1ccc(CN2CCCC(C(=O)c3ccc(Cl)cc3)C2)cc1Cn1cncn1 (configuration not stated) | -9.9% |
| Cc1ccc(C2SCC(=O)N2c2ccccc2)cc1 (configuration not stated) | -5.6% |
| S=c1[nH]c2ccccc2c2ccccc12 | -0.9% |
| CC(C)CN(C(=O)CSc1ncnc2sccc12)C1CCS(=O)(=O)C1 (configuration not stated) | -7.9% |
| CC(=O)c1ccc(S(=O)(=O)N2CCN(c3nc4c(C)c(C)ccc4cc3C#N)CC2)cc1 | 61.5% (active) |
| COc1ccc(Nc2ncc(F)c(N3CCOCC3)n2)cc1 | -0.3% |

| Structure (SMILES) | inhibition |
| --- | --- |
| COc1ccc(C2CC(c3cccc(OC)c3)=NN2c2ccc(S(N)(=O)=O)cc2)cc1 (configuration not stated) | 18.6% |
| O=c1c2ccccc2cnn1Cc1n[nH]c(=S)n1-c1ccccc1F | -4.3% |
| CCCCCN(C(=O)CCC(=O)OCC(=O)NC1CCC(C)CC1)c1c(N)n(CCCC)c(=O)[nH]c1=O (configuration not stated) | -3.8% |
| Cc1ccc([C@@H]2CC(=O)[C@@H]3CN(S(=O)(=O)c4ccc(C)cc4)[C@H](c4ccccc4F)C[C@@H]3N2S(=O)(=O)c2ccc(Cl)cc2)cc1 | 12.3% |
| Cc1ccc(C(=O)N/C(=C\c2cn(S(=O)(=O)N(C)C)c3ccccc23)C(=O)N2CCCC2)cc1 | 86.5% (active) |
| O=C(c1ccc(Cl)c([N+](=O)[O-])c1)N1CCN(c2ccccc2)CC1 | 53.6% (active) |
| COc1ccc(NS(=O)(=O)c2cc(NC(=O)c3ccc(S(=O)(=O)N(C)C)cc3)ccc2N2CCOCC2)cc1 | 88.6% (active) |
| CC(C)C[C@@H]1Cc2[nH][nH]c(=O)c2[C@H](CCc2ccccc2)O1 | -59.6% |
| CCNc1c(NS(=O)(=O)c2ccc(C3CCCCC3)cc2)c(=O)oc2ccccc12 | 5.3% |
| Nc1c(-c2cccc(Cl)c2)cnn1-c1cccc([N+](=O)[O-])c1 | 51.8% (active) |
| Cc1ccc(NC(=O)C(=O)NCC2CCN(C(=O)c3cccc([N+](=O)[O-])c3)CC2)cc1 | 0.8% |
| COc1cccc(C2CC(c3ccccc3)=NN2S(=O)(=O)c2ccccc2)c1OC (configuration not stated) | 20% |
| COc1ccccc1C1CC(=O)n2c(nc(-c3ccccc3)c2-c2ccccc2)S1 (configuration not stated) | 54.5% (active) |
| O=C(c1cnccn1)N1CCN(S(=O)(=O)c2cccc(Cl)c2)CC1 | -6.3% |
| CCCCCc1c(Cc2ccccc2)ncn1CCc1ccccc1OC | 11% |
| C/C(=N\Nc1ccc([N+](=O)[O-])cc1)c1ccc(-n2nncc2C(C)(C)C)cc1 | -16% |
| CCCn1cc(S(=O)(=O)c2ccc(C)cc2)c(=O)c2cc(OCC)ccc21 | 9.4% |
| CCOC1=C2[C@H]([C@H]3C(=O)N(c4ccccc4)C(=O)[C@H]3C1)[C@@H](c1ccccc1)N(S(=O)(=O)c1ccc(C)cc1)[C@H]2c1ccccc1 | 69.2% (active) |
| O=[N+]([O-])c1cc(Br)c(O)c(/C=N/Nc2nc3ccccc3s2)c1 | 52.5% (active) |
| Cc1cccc([C@@H]2[C@@H]3C(=O)N(C)C(=O)[C@@H]3[C@@H]3C(=O)Nc4ccccc4C(=O)N23)c1 | -6.8% |
| CC(C)(C)N1C(=O)[C@H]2[C@@H](c3ccc(Br)cc3)N3C(=O)N(c4cccc(Cl)c4)C(=O)[C@@]3(C)[C@H]2C1=O | 31.7% |
| Cc1ccccc1-n1c(SCC(=O)Nc2cccc3ccccc23)nc(O)cc1=O | -5.5% |

| Structure (SMILES) | inhibition |
| --- | --- |
| Cc1cccc(NC(=O)C(C)N2C(=O)C3C4CC(C(Br)C4Br)C3C2=O)c1 (configuration not stated) | 20.5% |
| COCCNC(=O)CCCn1c(=O)c2ccccc2n(Cc2cccc([N+](=O)[O-])c2)c1=O | 55.7% (active) |
| CCCc1nc2scc(-c3ccc(C)cc3)c2c(=O)n1N | -1.6% |
| COC(=O)[C@@H]1CC(O)CN1C(=O)C12CC3CC(CC(C3)C1)C2 (some centres not stated) | -6.7% |
| CCN1C(=O)[C@H]2[C@@H](c3ccc(-c4ccc(F)cc4)cc3)N[C@@](Cc3ccccc3)(C(=O)OC)[C@H]2C1=O | 65.3% (active) |
| CC(=O)c1c(C)[nH]c(C(=O)N2CCN(S(=O)(=O)c3ccc(F)c(F)c3)CC2)c1C | -3.9% |
| O=C(c1cccc(F)c1)N1CCN(c2ccc([N+](=O)[O-])c(N3CCCCC3)c2)CC1 | 17.3% |
| COc1ccc(C(=O)NC(=S)N2CCCCC2c2cccnc2)cc1OC (configuration not stated) | -3.7% |
| Oc1ccccc1C1=NN(c2ccccc2)C(c2ccccc2)C1 (configuration not stated) | 25.2% |
| Nc1ccc(N=Nc2ccccc2Cl)c(N)n1 | 12% |
| Cc1ccc(S(=O)(=O)Nc2ccc(F)c(S(=O)(=O)N3CCOCC3)c2)cc1 | -1% |
| O=C(Cn1nnc2ccccc2c1=O)Nc1cc(C(F)(F)F)ccc1N1CCOCC1 | 5.9% |
| O=C(Nc1ccnn1C1CCN(C/C=C/c2ccc(F)cc2)CC1)C1CCCC1 | -0.7% |
| COc1cccc(-c2noc(C3CCCN(C(=O)c4ccc(F)cc4)C3)n2)c1 (configuration not stated) | -3.3% |
| CC1(C)CC(=O)C(C2=NC(C)(C)Cc3ccccc32)=C(O)C1 | -7% |
| CCNC(=O)NNC(=O)C1CC(c2cccs2)=NO1 (configuration not stated) | -1.4% |
| CC1=C(C(=O)OCC2CCCCC2)C(c2ccc(F)cc2)NC(=O)N1 (configuration not stated) | 17.2% |
| CCOC(=O)CSc1nc(C)c(Oc2ccc(Cl)cc2Cl)c(=O)[nH]1 | -5.3% |
| CCOC(=O)c1ccc(COC(=O)CCc2nc(-c3ccccc3)c(-c3ccccc3)o2)cc1 | 26.3% |
| O=C(Nc1ccccc1Cl)c1ccccc1S(=O)(=O)c1ccccc1[N+](=O)[O-] | 6.3% |
| COc1ccc(C(=O)NN2C(=O)C3C(c4ccccc4)C=CC(c4ccccc4)C3C2=O)cc1 (configuration not stated) | 33.6% |
| CCOc1c(N2CCCCC2)c(=O)c1=O | -8% |

| Structure (SMILES) | inhibition |
| --- | --- |
| COc1ccc2c(CC(=O)NNC(=O)c3ccccc3F)coc2c1 | -5% |
| O=C(N=C1SC2CS(=O)(=O)CC2N1c1ccccc1)c1ccccc1 (configuration not stated) | 8.4% |
| Cc1ccc(C)c(Cn2cnc3c(oc4ccccc43)c2=O)c1 | 16.6% |
| O=S(=O)(c1ccc(F)cc1)N1CC=C(c2ccccc2)CC1 | 27.5% |
| Cc1ccccc1-c1nc(NC(C)C)nc2cc(-c3ccccc3)sc12 | 13% |
| CC(NC(=O)C1CCC(CNc2c(N3CCOCC3)c(=O)c2=O)CC1)c1ccccc1 (configuration not stated) | 3.6% |
| Nc1ccc(SCCN2C(=O)c3ccccc3C2=O)cc1 | -1.7% |
| Cc1ccc(Cl)c(OCC(=O)NN2CCN(C)CC2)c1 | -5.7% |
| CCC1NC(=O)c2cccnc2-n2c1nc1ccc(C)cc1c2=O (configuration not stated) | -5.4% |
| Cc1ccc(C)c(Cn2nnc3c(=O)[nH]c(C(=O)Nc4ccc(F)cc4)nc32)c1 | 3.8% |
| O=C(Nc1ccc(S(=O)(=O)N2CCCCCC2)cc1)c1c(F)cccc1F | 12% |
| Cc1cccc(CS(=O)(=O)c2ncc(Cl)c(C(=O)Nc3ccc(F)cc3)n2)c1 | 56.5% (active) |
| CCOc1cc(/C=C(/C#N)c2ccc(Cl)cc2)cc(Cl)c1OCC(=O)O | 53.1% (active) |
| CCN(c1ccccc1)S(=O)(=O)c1ccc(C(=O)Nc2ccccc2OC)cc1 | 19.5% |
| CCCCCCCCCCCCN1[C@@H](CC(C)=O)c2cc(F)cc(F)c2S1(=O)=O | 57.7% (active) |
| COC(=O)c1c(NC(=O)CN2CCN(S(=O)(=O)c3ccccc3[N+](=O)[O-])CC2)sc2c1CCC(C)C2 (configuration not stated) | 38.1% |
| Cc1cc(Cl)ccc1OCCCC(=O)Nc1cccc(-n2cnnn2)c1 | 30.3% |
| CC1CN(C(=O)c2cc(COc3c(F)cccc3F)on2)CCN1C (configuration not stated) | -5.4% |
| O=C(NC(Nc1nc2ccc([N+](=O)[O-])cc2s1)(C(F)(F)F)C(F)(F)F)c1ccccc1 | 10.8% |
| O=S(=O)(c1ccc(Cl)cc1)c1nc(-c2ccco2)oc1N1CCCCC1 | 17.9% |
| Cn1cc(S(=O)(=O)N2CCC(Cc3ccccc3)CC2)c(=O)n(C)c1=O | -7.6% |

From PubChem BioAssay AID602261 (Sanford-Burnham Center for Chemical Genomics, 2012)
